This is part of a sample that, as a whole, favours compounds with a hit. Of some 79,000 tested, about 15% had one in any assay. Activity calls are given as the source filed them. No stated cut-off is given here; in the data, active means growth inhibition above about 70%; inactive means the rest.
What was measured:
[1] = NCI Yeast Anticancer Drug Screen. Data for the rad50 strain (AID 155);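 further: 0% = growth of vehicle-only cultures of the same strain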; conditions: S. cerevisiae rad50 strain growth inhibition, stronger effect = higher value
Procedure, shortened: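 Growth of the mutant yeast was measured after compound exposure and referenced to vehicle-treated cultures.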

[2] = NCI Yeast Anticancer Drug Screen. Data for the mec2-1 strain (AID 157); conditions: S. cerevisiae mec2-1 strain, stronger effect = higher value
Procedure, shortened: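 Mutant yeast (mec2-1) grown with compound; growth inhibition relative to vehicle control reported.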

[3] = NCI Yeast Anticancer Drug Screen. Data for the sgs1 mgt1 strain (AID 161);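 further: 0% = growth of cultures given vehicle only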; conditions: S. cerevisiae sgs1 mgt1 strain, stronger effect = higher value
Procedure, shortened: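 This yeast growth screen uses a strain with defined DNA-repair lesions; compound-treated growth is compared with vehicle-treated growth.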

[4] = NCI Yeast Anticancer Drug Screen. Data for the cln2 rad14 strain (AID 165);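 further: 0% = growth equal to vehicle treated cultures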; conditions: S. cerevisiae cln2 rad14 strain, stronger effect = higher value
Procedure, shortened: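 Readout is yeast growth inhibition versus vehicle-treated controls, using a strain with cln2 and rad14 alterations exposed to compound.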

[5] = NCI Yeast Anticancer Drug Screen. Data for the bub3 strain (AID 167); conditions: S. cerevisiae bub3 mutant strain, stronger effect = higher value
Procedure, shortened: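 Whole-cell yeast assay. The mutant strain was incubated with compounds, and growth inhibition was determined by comparison with vehicle-treated cells.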

[6] = NCI Yeast Anticancer Drug Screen. Data for the mlh1 rad18 strain (AID 175); conditions: S. cerevisiae mlh1 rad18 strain growth inhibition, stronger effect = higher value
Procedure, shortened: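 Genetically defined yeast (DNA repair-deficient) exposed to compounds; growth inhibition determined relative to vehicle.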

[7] = at 5.0 µM (retest, dose inferred, filed as 0.5)
[8] = at 50.0 µM (retest, dose inferred, filed as 5.0)

Measured: growth inhibition

Brc1cc2ccccc2c2ccccc12
inactive: [1]; [7] 11% | [2]; [7] -7% | [2]; [8] 54% | [2]; at 50.0 µM 65.2% | [3]; [7] 7% | [3]; at 50.0 µM 59.8% | [4]; [7] 11% | [4]; [8] 28% | [4]; at 50.0 µM -16.1% | [5]; [7] 23% | [5]; at 50.0 µM 55.3% | [6]; [7] 41% | [6]; at 50.0 µM 40.8%
active: [1]; [8] 91% | [1]; at 50.0 µM 75.1% | [3]; [8] 89% | [5]; [8] 81% | [6]; [8] 91%

COC1C=COC2(C)Oc3c(C)c(O)c4c(O)c(c(C5SCCS5)c(O)c4c3C2=O)NC(=O)C(C)=C/C=C\C(C)C2OC(C)(C)OC(C2C)C(C)C(OC(C)=O)C1C (configuration not stated)
inactive: [1]; [7] 5% | [2]; [7] 8% | [3]; [7] -2% | [3]; [8] 36% | [4]; [7] 20% | [5]; [7] 5% | [6]; [7] 9%
active: [1]; [8] 83% | [1]; at 50.0 µM 86.7% | [2]; [8] 93% | [2]; at 50.0 µM 93.6% | [3]; at 50.0 µM 90.8% | [4]; [8] 93% | [4]; at 50.0 µM 90.3% | [5]; [8] 95% | [5]; at 50.0 µM 83.8% | [6]; [8] 92% | [6]; at 50.0 µM 87.8%

O=[N+]([O-])C1C(c2ccccc2)CC=CC1N1CCCC1 (configuration not stated)
active: [1]; [8] 97% | [1]; at 50.0 µM 98.5% | [2]; [8] 95% | [2]; at 50.0 µM 98% | [3]; [8] 97% | [3]; at 50.0 µM 98% | [4]; [8] 85% | [4]; at 50.0 µM 93.9% | [5]; [8] 95% | [5]; at 50.0 µM 97.3% | [6]; [8] 98% | [6]; at 50.0 µM 98.2%
inactive: [1]; [7] 2% | [2]; [7] 15% | [3]; [7] 17% | [4]; [7] -2% | [5]; [7] -3% | [6]; [7] 7%

CCOC(=O)C(C(C)=O)C1=C(Cl)C(=O)c2ccccc2C1=O (configuration not stated)
active: [1]; [7] 94% | [1]; [8] 100% | [1]; at 50.0 µM 99.3% | [2]; [7] 89% | [2]; [8] 100% | [2]; at 50.0 µM 99.5% | [3]; [7] 96% | [3]; [8] 100% | [3]; at 50.0 µM 99.5% | [4]; [7] 77% | [4]; [8] 100% | [4]; at 50.0 µM 89.7% | [5]; [7] 96% | [5]; [8] 100% | [5]; at 50.0 µM 97.5% | [6]; [7] 84% | [6]; [8] 99% | [6]; at 50.0 µM 99.3%

Cc1ccccc1N1CCN(c2c3c(nc4ccccc24)CCCCC3)CC1
inactive: [1]; [7] -4% | [2]; [7] 7% | [3]; [7] 7% | [4]; [7] -3% | [5]; [7] -9% | [6]; [7] -4%
active: [1]; [8] 94% | [1]; at 50.0 µM 97.2% | [2]; [8] 94% | [2]; at 50.0 µM 97% | [3]; [8] 95% | [3]; at 50.0 µM 97.2% | [4]; [8] 95% | [4]; at 50.0 µM 96.4% | [5]; [8] 95% | [5]; at 50.0 µM 97.5% | [6]; [8] 94% | [6]; at 50.0 µM 96.5%

Clc1ccc(/C=C\c2ccncc2)cc1
inactive: [1]; [7] 3% | [1]; [8] 58% | [1]; at 50.0 µM 48.2% | [2]; [7] 4% | [2]; [8] 51% | [2]; at 50.0 µM 44.9% | [3]; [7] 4% | [3]; [8] 59% | [3]; at 50.0 µM 29.1% | [4]; [7] 1% | [4]; [8] 7% | [4]; at 50.0 µM 29.7% | [5]; [7] 4% | [5]; [8] 39% | [5]; at 50.0 µM 30% | [6]; [7] -1% | [6]; [8] 32% | [6]; at 50.0 µM 62%

CC1OC2CC(=O)OC2C2=C1C(=O)c1c(O)cccc1C2=O (configuration not stated)
active: [1]; [7] 99% | [1]; [8] 99% | [1]; at 50.0 µM 91.8% | [2]; [7] 100% | [2]; [8] 99% | [2]; at 50.0 µM 93% | [3]; [7] 99% | [3]; [8] 99% | [3]; at 50.0 µM 92.6% | [4]; [7] 99% | [4]; [8] 99% | [4]; at 50.0 µM 91.4% | [5]; [7] 99% | [5]; [8] 99% | [5]; at 50.0 µM 91.4% | [6]; [7] 99% | [6]; [8] 99% | [6]; at 50.0 µM 91.7%

CN(C)CCSc1cc(-c2ccccc2)c2ccccc2n1
active: [1]; [8] 90% | [2]; [8] 87% | [3]; [8] 91% | [4]; [8] 94% | [5]; [8] 97% | [6]; [8] 92% | [6]; at 50.0 µM 78.2%
inactive: [1]; [7] -7% | [1]; at 50.0 µM 59.5% | [2]; [7] 6% | [2]; at 50.0 µM 29.9% | [3]; [7] -8% | [3]; at 50.0 µM 39.9% | [4]; [7] 26% | [4]; at 50.0 µM 21.9% | [5]; [7] 9% | [5]; at 50.0 µM 53.7% | [6]; [7] 15%

COc1cc(C2SC(N)=Nc3c2c(C)nn3C(=O)c2ccccc2O)cc(OC)c1OC (configuration not stated)
inactive: [1]; [7] -1% | [1]; at 50.0 µM 52.5% | [2]; [7] -10% | [2]; at 50.0 µM 39.9% | [3]; [7] -5% | [4]; [7] 3% | [4]; [8] 25% | [4]; at 50.0 µM 56.4% | [5]; [7] -1% | [6]; [7] 6% | [6]; at 50.0 µM 50.2%
active: [1]; [8] 80% | [2]; [8] 71% | [3]; [8] 75% | [3]; at 50.0 µM 79.8% | [5]; [8] 70% | [5]; at 50.0 µM 79.1% | [6]; [8] 86%

Reference: PubChem BioAssay (NCI)
